# N370S GC – inhibitors or activators of N370S glucocerebrosidase for Gaucher disease. N370S GC spleen homogenate, 4MU-glucoside fluorescence. Potency, µM (series often up to 59.4 µM), for inactives: at the highest dose activity change, negative = inhibition, actives largely listed as inhibitors. actives 0.092% (n = 330,000);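 note: potency is the fitted concentration of half-maximal effect; 0% = full enzyme activity and -100% = no enzyme basal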
# Pin1 inhibitor – blocks the human prolyl isomerase Pin1. AID 504891. actives 0.009% (n = 390,000). Q13526. Pin1 FP peptide displacement, HiFluor488, 10 min. Potency, µM (doses to about 115 µM), for inactives: at the top dose activity, negative = inhibition, actives largely listed as inhibitors; active = well fitted inhibition curve with a large enough effect in the polarisation, with a control signal flat, not every such curve was filed as active; inconclusive = small, poorly fitted or top-dose-only effect, or effect the other way, or a change in a side signal; inactive = no such curve, though single readings can be large or run the other way; the % refers to the polarisation; note: potency is the fitted concentration of half-maximal effect; % is set by controls: 0 for no effect and ±100 for the full control effect
# Target sequence (Q13526 whole entry, looked up): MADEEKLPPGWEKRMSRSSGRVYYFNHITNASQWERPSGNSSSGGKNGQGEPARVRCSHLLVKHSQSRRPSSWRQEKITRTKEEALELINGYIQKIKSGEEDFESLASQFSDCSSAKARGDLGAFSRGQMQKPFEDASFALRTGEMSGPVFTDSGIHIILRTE
# Akt phos inh – blocks phosphorylation of Akt. Neuro2A IGF-stimulated pAkt S473 HTRF, 20 min; hits give low values. actives 0.32% (n = 360,000). activity change, % for hits at 50 µM. AID 651550; in the data active = activity change below about -80%; inconclusive = mostly about -51% to -80%; note: % is set by controls: 0 for no effect and ±100 for the full control effect
#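 Single-point screen (50 µM final compound) in Neuro2A cells stimulated 20 min with 6 nM IGF at 37 deg C. After lysis, Ser473-phosphorylated Akt read by HTRF (ex 330 nm, em 615/665 nm) as the 665/615 ratio.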
# A-T KAP1 phos – candidate therapy for ataxia-telangiectasia | F2112 A-T fibroblasts, KAP-1 phosphorylation AlphaLISA; neocarzinostatin DNA damage 30 min before lysis | Potency, µM (top dose mostly 57.5 µM), for the others: at the top dose activation, most hits filed as activators | actives 0.19% (n = 320,000) | AID 485349; note: potency is the fitted concentration of half-maximal effect; % of control where 0% means no effect; nearly all actives have a fitted effect of over 45% in size
#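 ATM-like activity read as KAP-1 phosphorylation via AlphaLISA donor/acceptor antibody pairs after lysis and 6 hr at 25C. Cells were ATM-null patient fibroblasts (F2112, hTERT), dosed 60 min, then exposed to the DSB inducer NCS for 30 min.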
# TrxR1 substrate – is turned over as a substrate by rat TrxR1; purified TrxR1 substrate turnover, NADPH consumption readout; AID 588456; Potency, µM (doses to about 114 µM), for the others: at the top dose activity change, negative = substrate turnover; actives 0.01% (n = 390,000); O89049; note: potency is the fitted concentration of half-maximal effect; % is set by controls: 0 for no effect and ±100 for the full control effect; nearly all actives have a fitted effect of over 50% in size
# Target sequence (O89049 whole entry, looked up): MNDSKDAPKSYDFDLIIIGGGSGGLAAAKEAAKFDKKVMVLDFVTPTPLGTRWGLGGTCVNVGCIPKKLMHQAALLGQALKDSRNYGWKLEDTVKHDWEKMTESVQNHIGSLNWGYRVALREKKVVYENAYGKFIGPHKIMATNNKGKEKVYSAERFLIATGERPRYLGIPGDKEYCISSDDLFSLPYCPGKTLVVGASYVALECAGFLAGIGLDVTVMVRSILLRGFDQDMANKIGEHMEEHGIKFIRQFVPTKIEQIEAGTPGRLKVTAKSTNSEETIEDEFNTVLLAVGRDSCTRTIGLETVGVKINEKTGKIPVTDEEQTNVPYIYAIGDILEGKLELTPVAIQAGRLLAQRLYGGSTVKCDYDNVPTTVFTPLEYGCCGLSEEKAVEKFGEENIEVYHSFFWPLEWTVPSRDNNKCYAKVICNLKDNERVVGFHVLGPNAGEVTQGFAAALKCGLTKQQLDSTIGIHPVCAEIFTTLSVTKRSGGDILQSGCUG
#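 Rat TrxR1, dispensed at 90 nM, was prereduced with 400 uM NADPH (final) for 5 min at ~22 deg C, then incubated with compound 15 min before 400 uM selenite. A first-read NADPH fluorescence drop versus no-compound background flagged substrates.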
# rTrxR1 inhibitor – blocks rat thioredoxin reductase 1 | Potency, µM (titrated, usually from 114 µM), inactives show at the top dose activity change, negative = inhibition, actives largely listed as inhibitors | O89049 | AID 588453 | actives 1% (n = 390,000) | recombinant rTrxR1, NADPH fluorescence consumption, selenite substrate; note: potency is the fitted concentration of half-maximal effect; % is set by controls: 0 for no effect and ±100 for the full control effect; nearly all actives have a fitted effect of over 65% in size
#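 Rat TrxR1 (90 nM in the dispensed reagent) was pre-reduced with 400 uM NADPH for 5 min at room temperature, then incubated with compound for 15 min. After 400 uM selenite was added, NADPH fluorescence (Ex 340/Em 450 nm) was followed for 8 min.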
# * = called active by the depositor; i = inactive; ? = inconclusive; . = no result given; [ ] = remark or other dose. Compounds with a hit are over-represented: about 1.4% of the library has one in this group of screens. Unless noted, calls come from the whole dose curve; as a rule, active = well fitted curve in the direction sought with a large enough effect; inconclusive = small, poorly fitted or top-dose-only effect, or another doubt; inactive = no such curve, though single readings can be large; an effect the other way counts as inactive or inconclusive.
SMILES,N370S GC,Pin1 inhibitor,Akt phos inh,A-T KAP1 phos,TrxR1 substrate,rTrxR1 inhibitor
COC(=O)c1ccc(NC(=O)Cn2c(=O)oc3ccccc32)cc1,.,3.9%,.,.,0.4%,9.1%
Cc1nn(C(C)C(=O)NCCCN2CCCCC2C)c(=O)c2c1sc1ccccc12 (stereo not given),-17.3%,-5.8%,.,8.2%,4.8%,14.6%
N#Cc1ccc(N2CCCC2C(=O)O)c([N+](=O)[O-])c1 (stereo not given),3.5%,2.2%,-118.0%*,-2.6%,-3.1%,-1.6%
CC(=O)c1cccc(NC(=O)CSc2ccc(-c3ccco3)nn2)c1,-4.2%,?,i,9.2%,-3.8%,11.2µM*
OC(CN1C=CCc2ccccc21)c1ccc(Cl)cc1Cl (stereo not given),.,.,.,.,-3.2%[0.0914 µM],20.6%
C#CCOCCOCCOCCNc1nc(N2CCN(C(=O)CCCCCCCCCCNC(=O)[C@H](CCC(=O)O)n3cc(CCCCCN)nn3)CC2)nc(N2CCN(C(=O)CCCCCCCCCCNC(=O)[C@@H]([C@H](C)O)n3cc(C)nn3)CC2)n1,-20.7%,-3.5%,i,17.5%,10.6%[57.1 µM],19.2%[57.1 µM]
O=S(=O)(c1ccc(Cl)cc1)N1CCC(N2CCCCCC2)CC1,-7.7%,-18.1%,-118.6%*,0.5%,-8.9%,-12.5%
COc1ccccc1-c1cc(C(F)(F)F)nc(S(=O)(=O)CCCC(=O)NC(C)C)n1,0.7%,?,i,8.5%,18.3%,17.8µM*
CC[C@@]1(c2ccccc2)C(=O)N(C(=O)OC)N1C(=O)OC,-0.4%,3.9%,i,27.0%,2.8%,1.26µM*
CCOC(=O)NC1(NC(C)C)Oc2ccccc2O1,-6.1%,-2.5%,i,.,19.8%,-2.8%
COC(=O)C1=C(O)/C(=C\c2cc(C)n(-c3ccc(F)cc3)c2C)N=C1C,-5.9%,?,i,-3.2%,-8.9%[57.1 µM],17.8µM*
CCOC(=O)c1c(C)nc2sc3c(=O)n(-c4ccc(C(C)=O)cc4)nnc3c2c1-c1ccc(OC)cc1,-8.4%,1.1%,i,7.0%,-6.1%,-2.6%
O=[S+]([O-])(NC[C@H]1CCC[C@H](CN[S+](=O)([O-])c2c(F)cccc2F)C1)c1ccc2c(c1)OCCO2,.,-0.5%,.,.,.,.
CN(C)S(=O)(=O)c1cccc(NC(=O)COC(=O)/C=C/c2ccc(Br)o2)c1,6.1%,1.0%,i,-12.0%,3.4%,?
Cc1ccc(S(=O)(=O)NC(N)=NCCC[C@@H](N)C(=O)Nc2cc(C(F)(F)F)ccc2Cl)cc1,.,-0.2%,.,.,.,.
COc1ccc(C2Nc3ccccc3C(=O)N2Cc2ccccc2Cl)cc1COc1ccc(NC(C)=O)cc1 (stereo not given),.,-2.8%,.,.,.,.
Cn1c(/C=C/c2ccc([N+](=O)[O-])o2)nc2ccccc2c1=O,-7.3%,-2.4%,i,3.0%,-12.1%,10µM*
COCCCn1c(=O)c2sccc2n(Cc2cccc(F)c2)c1=O,-16.8%,-1.0%,i,3.3%,7.1%[57.1 µM],19.3%[57.1 µM]
COC(=O)N1C(=O)[C@@](c2ccccc2)(C2CCCCC2)N1C(=O)OC,-3.6%,-3.1%,i,31.7%,1.6%,44.7µM*
Cc1cc2c(s1)c1cnn(Cc3cccc(Br)c3)c(=O)c1n2C,.,3.5%,.,.,.,.
Cc1cc(NC(=S)NC(=O)C2CC2)ccc1Br,18.4%,-1.0%,i,5.8%,1.8%,44.7µM*
CCCC(=O)OCCNc1cc(SCc2ccco2)c2nonc2c1[N+](=O)[O-],4.5%,.,i,-0.4%,-16.3%,3.98µM*
Cc1c(C)c2c(OCC(=O)N3CCC(C(=O)O)CC3)cc3c(c2oc1=O)CCC(C)(C)O3,?,2.9%,i,-1.9%,602.2%,79.4µM*
CCCCc1cc(=O)oc2c(CN3CCCC3)c(O)c(Cl)cc12,?,-7.2%,i,22.4µM*,i,?
Cc1cccc(Nc2nn3c(=O)c4ccccc4nc3s2)c1,5.9%,?,-101.6%*,-3.4%,2.7%,2.7%
SMILES,N370S GC,Pin1 inhibitor,Akt phos inh,A-T KAP1 phos,TrxR1 substrate,rTrxR1 inhibitor
CCOC(=O)/C=C/c1cc(F)c(S(=O)(=O)N2CCN(S(=O)(=O)c3ccc4c(c3)OCCO4)CC2)cc1F,.,2.6%,.,.,.,.
O=C1OC(c2ccccc2)(c2ccccc2)N2CCN(C(=O)NCc3ccc(F)cc3)CC12 (stereo not given),.,8.1%,.,.,.,.
CCOc1ccc(N(CC(=O)Nc2ccc(C)c(C)c2)S(=O)(=O)c2c(C)[nH]c(=O)[nH]c2=O)cc1,7.08µM*,2.6%,i,14.9%,-2.7%,6.9%
COc1cccc(C(=O)N2CCN(C(=O)c3cccs3)CC2)c1OC,8.7%,-1.2%,-111.8%*,12.1%,11.2%[57.1 µM],5.9%[57.1 µM]
Cc1ccc(S(=O)(=O)NN=C2C3CC4CC(C3)CC2C4)cc1[N+](=O)[O-],0.1%,-2.1%,i,-16.0%,4.7%,15.2%
Cc1ccc(C(C2=C(O)CC(C)(C)CC2=O)C2C(=O)CC(C)(C)CC2=O)s1 (stereo not given),6.4%,6.2%,i,-0.9%,6.2%,10µM*
O=S(=O)(CCOc1ccccc1)c1nc2ccccc2[nH]1,29.8%,-2.3%,i,.,-0.4%,44.7µM*
CCOC(=O)C1=C(O)/C(=C\c2ccc(CNS(=O)(=O)c3ccc(Br)cc3)o2)N=C1C,-13.8%,?,i,-1.4%,0.4%,14.1µM*
COc1ccccc1C(=O)OCC(=O)Nc1ccc(N2CCCCC2)cc1,.,.,.,.,5.7%,19.1%
COc1ccc(C(C)=O)cc1COC(=O)c1ccc(OCc2c(C)noc2C)cc1,3.7%,74.2%,i,2.6%,-1.3%,-11.7%
O=C1NCCCC2c3c(cc(Br)c(O)c3Br)OC12N1CCOCC1 (stereo not given),-7.7%,-1.0%,i,20µM*,-5.9%,15.8µM*
O=C(O)CCc1ccc(-c2ccc(Cl)cc2)o1,1.6%,5.1%,i,3.5%,7.0%,17.8µM*
O=[S+]([O-])(c1ccc(N2CCOCC2)nc1)N1CCN([S+](=O)([O-])c2c(F)cccc2F)CC1,.,-4.5%,.,.,.,.
O=C(OCc1ccc(F)cc1)c1ccc2c(c1)-c1ccccc1C2=O,-1.6%,9.5%,i,3.9%,1.8%,1.2%
N#Cc1nc(Nc2cc(F)cc(F)c2)c2ncn(CCO)c2n1,.,13.6%,.,.,.,.
CCN(CC)c1ccc(/C=C2\C=Cc3ccccc32)cc1,.,.,.,.,-5.7%,-11.7%
COc1ccccc1NC(=O)CSc1nnc(N)s1,.,-2.2%,.,.,-2.1%[57.1 µM],12.6µM*
CCc1ccccc1NC(=O)CN(C)Cc1c(O)ccc2ccccc12,21.1%,-15.6%,i,-3.6%,6.1%,39.8µM*
O=C(C1=C(O)C(=O)N(CCN2CCOCC2)C1c1cccc(O)c1)c1cc2ccccc2o1 (stereo not given),-6.9%,-3.3%,i,-4.5%,-2.6%,50.1µM*
O=C(c1ccco1)N1CCN(c2nc(-c3ccc(Br)cc3)cs2)CC1,.,2.0%,.,.,.,.
CN(C)c1ccc(N/C=C/C(=O)c2ccccc2)cc1,-8.8%,?,i,-8.7%,1.0%,8.1%
COc1ccc(CN2CCN(c3ncnc4scc(-c5ccc(F)cc5)c34)CC2)cc1,-3.0%,9.1%,i,14.1µM*,-17.1%[57.1 µM],18.3%[57.1 µM]
